# Wnt act: Wnt/beta-catenin pathway activation; Wnt/beta-catenin reporter cell assay, activator, plate reader; activation, % at 9.35 µM; hit rate 1.2% among 300,000; in the data active = activation above about 30%, passing the limit was not always enough; inconclusive = no clear call, values can overlap the other calls;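 also: 0% = neutral control wells and 100% = positive control wells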
# GAA850 FXN act: activators of GAA850 frataxin (FXN) promoter; HEK293 lucGAA850 FXN promoter luciferase reporter, 24 h; percent of 10 µM SAHA response; activation, % at 6 µM; hit rate 0.56% among 360,000;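 active = activation above the average of all compounds screened plus 3 SD, cutoff fixed separately per campaign, cut at about 7.5% in these data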;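 also: 0% = DMSO wells and 100% = 10 µM SAHA wells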
# esBAF inh: SWI/SNF esBAF complex inhibition; hit rate 2% among 350,000; mouse ES cells, Bmi1-luciferase knock-in reporter, 24 h; 100% = twice the neutral-well signal; AID 602393; reporter increase, % at 12.5 µM; in the data active = activation above about 40%; inconclusive = no clear call, values can overlap the other calls;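 also: 0% = median of the plate's neutral control wells and 100% = double that signal; a rise in the Bmi1 reporter signal indicates esBAF inhibition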
# MITF act: increases MITF-driven TRPM1 promoter luciferase signal. SK-MEL-5 TRPM1-promoter luciferase, 24 h; % of positive control, neutral wells = 0. AID 588334. activation, % at 12.5 µM. hit rate 0.75% among 300,000;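 active = mean activation of at least 80% with every replicate also reaching 80%; inconclusive = mean reaches 80% but some replicate falls short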;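 also: 0% = neutral control wells and 100% = parthenolide positive control wells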
# * hit, by the source's call; ? = inconclusive; . = not tested or not shown. Most compounds without a hit are left out; they make up all but 2.8% or so of the library.
SMILES,Wnt act,GAA850 FXN act,esBAF inh,MITF act
O=C(O)CN1C(=O)/C(=C\c2ccc(OC(=O)c3ccco3)cc2)SC1=S,34*,-1,.,-1
O=C(O)c1ccc(C=NN2CCCCCC2)cc1,3,3,47*,26
COc1ccc(-c2cc3nc4ccccc4n3c(N)c2C#N)cc1,23,6,.,114*
C[C@@H]1CN([C@H](C)CO)C(=O)c2cc(NC(=O)C3CC3)ccc2O[C@H]1CN(C)Cc1ccncc1,.,.,1,.
C[C@H]1CN([C@@H](C)CO)C(=O)c2cc(NC(=O)Cc3ccccc3)ccc2O[C@H]1CN(C)Cc1ccc(Cl)c(Cl)c1,.,.,7,.
COc1ccc(-c2nc(-c3ccncc3)no2)cc1OC,.,6,63*,.
COc1ccc(S(=O)(=O)N[C@@H]2CC[C@@H](CCNC(=O)c3ccccc3F)O[C@@H]2CO)cc1,.,.,-3,.
Cc1ccnc(NC(=O)c2cc3cc(F)ccc3s2)c1,38*,4,17,52
O=C(O)c1ccc2c(c1)OCCCO2,14,0,-4,2
COc1ccc(-c2noc(-c3cccc(Cl)c3)n2)cc1OC,11,2,49*,?
COc1ccccc1-c1cn(CC[C@@H]2CC[C@H](NC(=O)C3CC3)[C@H](CO)O2)nn1,.,.,-1,.
Cc1nn(-c2nc3ccccc3s2)c(C)c1Oc1ccccc1O,.,-7,45*,77
CCCN(C)C[C@@H]1OCCCC[C@H](C)Oc2ccc(NC(=O)Nc3ccc4c(c3)OCO4)cc2C(=O)N([C@H](C)CO)C[C@@H]1C,.,.,-5,.
COc1cccc(OCc2cc(C(=O)NC(C)c3cnn(C)c3C)no2)c1 (stereo unspecified),9,0,44*,45
Fc1ccccc1-c1nc(-c2ccc(Cl)cc2)no1,.,6,49*,46
COc1cccc(NC(=O)Nc2nc(-c3ccc(OC)c(OC)c3)cs2)c1,-8,-14,43*,-80
CC1CC(C)CN(C(=O)COC(=O)c2ccc3c(c2)OCO3)C1 (stereo unspecified),18,2,7,24
CCOC(=O)Cc1csc(NC(=O)c2ccc(C)o2)n1,.,-1,15,14
O=C(Nc1cccc2[nH]ncc12)c1ccc(F)cc1,-4,-11,17,96*
CO[C@H]1CN(C)C(=O)c2cc(NC(=O)Nc3ccc4c(c3)OCO4)ccc2OC[C@H](C)NC[C@H]1C,.,.,44*,.
O=S(=O)(c1cccs1)N1CN(Cc2ccc(Cl)cc2)c2nc3ccccc3nc21,.,1,54*,3
CC(C)(C)C(=O)Nc1ccc(C(=O)COC(=O)C2CC2)cc1,1,3,60*,76
CN1C(=O)c2cc(NC(=O)Nc3ccccc3)ccc2OC[C@H]2O[C@H](CC(=O)NC3CCC3)CC[C@H]21,.,.,-2,.
Fc1ccc(OCc2nc3ccccc3s2)cc1,59*,2,.,27
Cc1ccc(CNC(=O)Nc2ccccc2)cc1,21,1,46*,?
SMILES,Wnt act,GAA850 FXN act,esBAF inh,MITF act
c1ccc(CN=C2NN=C(c3ccccc3)CS2)cc1,8,3,46*,73
O=C(OCc1ccccc1)c1ccccc1,0,-3,14,.
COCCNc1nc(C)cc(-c2cc(C(=O)NCc3ccccc3)on2)n1,-1,2,1,-8
COc1ccc(NC(=O)c2cc(-c3ccc(F)cc3C)n[nH]2)cc1OC,6,2,21,.
CN(C)S(=O)(=O)N1CCc2ccc(NC(=O)c3ccccc3Cl)cc2C1,2,2,9,15
O=C(Nc1ccc(Cl)cc1)N[C@H]1CC[C@@H](CCNC(=O)c2ccccc2F)O[C@@H]1CO,.,.,-6,.
CCOC(=O)c1nn(-c2ccc3c(c2)OCO3)cc1O,.,3,.,90*
O=C1Nc2ccccc2S/C1=C/c1cccs1,34*,5,.,.
O=C(CSc1ncccn1)c1ccccc1Br,.,5,41*,61
Cc1csc(Nc2ccc(Cl)cc2)n1,11,4,76*,78
O=C(C[C@@H]1C[C@H]2c3cc(NC(=O)C4CCC4)ccc3O[C@H]2[C@H](CO)O1)NC1CCCCC1,.,.,-9,.
CCOc1cccc(C(=O)NC2CCCCC2)c1,-1,6,53*,54
COc1cccc(OCc2cc(C(=O)NCCc3cccc(C)n3)no2)c1,1,1,5,2
C=CCOc1ccc2c3c(c(=O)oc2c1)CCCC3,-2,4,4,.
Cc1ccc(-c2nc(-c3ccncc3)no2)cc1C,39*,2,-14,.
CCC(=O)Nc1ccc(C(=O)Nc2ccc3c(c2)OCO3)cc1,.,1,26,22
O=C(CCN1C(=O)C2CCCCC2C1=O)Nc1nc2c(F)cc(F)cc2s1 (stereo unspecified),41*,5,?,90*
CC1CCCC(NC(=O)Cn2cc3c(n2)CCCCC3)C1C (stereo unspecified),0,-2,0,-4
CCCCCn1c(-c2ccco2)nc2nc3ccccc3nc21,.,0,-4,0
COc1ccc(N/C=C2/Sc3ccccc3NC2=O)cc1,-1,3,53*,47
CC1CC(C)CN(C(=O)CNC(=O)c2sc3ccccc3c2Cl)C1 (stereo unspecified),12,3,23,64
Cc1ccc(Nc2nc(-c3cccnc3)cs2)cc1C,?,2,37,63
Cc1ccc(C2NC(=S)N3C(c4ccc(C)cc4)NC(=S)N23)cc1 (stereo unspecified),6,2,61*,.
CCCC(=O)Nc1ccc2oc(-c3ccncc3)nc2c1,19,2,26,41
CC(C)(C)c1ccc(Cn2nnc3c(=O)[nH]c(C4CCCN(C(=O)Cc5cccs5)C4)nc32)cc1 (stereo unspecified),-3,3,-3,4
SMILES,Wnt act,GAA850 FXN act,esBAF inh,MITF act
c1ccc(-n2ncc3c(NC4CCCCCC4)ncnc32)cc1,24,2,55*,.
O=C(O)c1cc(-c2ccc(/C=C3\NC(=O)N(c4ccccc4)C3=O)o2)ccc1Cl,9,1,6,-1
O=C(CSc1nc2ccccc2[nH]1)N1CCCCC1,.,2,23,106*
COc1ccc(OCc2cc(C(=O)N3CCCCCC3)no2)c(Cl)c1,17,4,.,?
COc1cc2c(cc1OC)CN(C(=O)c1ccncc1)CC2,-2,2,-3,6
C[C@H](CO)N1C[C@H](C)[C@H](CN(C)C(=O)Nc2ccc(C(F)(F)F)cc2)OCCCC[C@H](C)Oc2ccc(N(C)C)cc2C1=O,.,.,-3,.
CC(=O)CSc1ncnc2c1cnn2-c1ccccc1,42*,2,12,59
COc1ccccc1NC(=O)C(C)OC(=O)/C=C/c1ccc2ccccc2n1 (stereo unspecified),-4,3,.,48
Brc1ccc(-c2csc(/N=C/N3CCOCC3)n2)cc1,.,0,51*,35
